Measurements from article PMC5540273 (PLoS ONE, 2017).

Experiments:
Settings in all cases: concentration: 1 μM, replicates: in singlicate; n = 1
MAP4K3 = tested on: MAP4K3
MAP4K4 = tested on: MAP4K4
MAP4K5 = tested on: MAP4K5
MAPKAPK2 = tested on: MAPKAPK2
MAPKAPK5 = tested on: MAPKAPK5
MARK1 = tested on: MARK1
MARK2 = tested on: MARK2
MARK3 = tested on: MARK3
MARK4 = tested on: MARK4
MAST1 = tested on: MAST1
MEK1 = tested on: T1, MEK1
T1 construct: gene MAP2K1

MEK2 = tested on: T2, MEK2
T2 construct: gene MAP2K2

MEK3 = tested on: T3, MEK3
T3 construct: gene MAP2K3

MEK4 = tested on: T4, MEK4
T4 construct: gene MAP2K4

MEK5 = tested on: T5, MEK5
T5 construct: gene MAP2K5

MEK6 = tested on: T6, MEK6
T6 construct: gene MAP2K6

MELK = tested on: MELK
MERTK = tested on: MERTK
MET = tested on: MET
MINK = tested on: T7, MINK
T7 construct: gene MINK1
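Note: KINOMEscan kinase panel screen.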

Compound	%Inh (MAP4K3) [%]	%Inh (MAP4K4) [%]	%Inh (MAP4K5) [%]	%Inh (MAPKAPK2) [%]	%Inh (MAPKAPK5) [%]	%Inh (MARK1) [%]	%Inh (MARK2) [%]	%Inh (MARK3) [%]	%Inh (MARK4) [%]	%Inh (MAST1) [%]	%Inh (MEK1) [%]	%Inh (MEK2) [%]	%Inh (MEK3) [%]	%Inh (MEK4) [%]	%Inh (MEK5) [%]	%Inh (MEK6) [%]	%Inh (MELK) [%]	%Inh (MERTK) [%]	%Inh (MET) [%]	%Inh (MINK) [%]
CCc1ccnc(/C=C/c2n[nH]c3cc(Sc4ccccc4C(=O)NC)ccc23)c1	0	0	3	0	0	27	4	3	21	0	0	10	0	0	62	9	6	0	0	34
Nc1nccc(-c2c(-c3ccc(F)cc3)ncn2C2CCN(CC(F)(F)F)CC2)n1 [SB-236560]	0	0	0	0	0	0	0	0	4	40	0	0	30	0	10	0	0	9	0	43
Cc1c(Cn2c(C)nn3c(=O)cc(N4CCOC(C)C4)nc23)cccc1C(F)(F)F (centres unmarked) [GSK2344444]	0	18	16	1	0	0	0	0	0	0	0	0	0	17	49	0	0	10	0	0
COc1ccc(Nc2ncc(C#N)c(Nc3ccccc3C(N)=O)n2)cc1N1CCN(C)CC1.Cl [GSK1558669]	99.8	96.8	99.3	0	0	99.3	99.9	89	98.7	91.8	85	92.6	89	92.5	100	79	100	100	92	98.7
CN1c2ccc(NCc3ccc(F)cc3)cc2-c2c(cnn2C)S1(=O)=O	1	0	12	0	0	0	0	0	13	11	7	27	13	0	17	0	0	0	3	26
[2H]C([2H])(c1cccc(C(F)(F)F)c1C)n1ccn2c(=O)nc(N3CCOCC3)cc12 [GSK2336394]	0	6	0	22	0	0	0	0	2	0	0	0	0	35	1	0	0	0	0	0
O=C(NCCCN1CCOCC1)c1cccc(Nc2nccc(Nc3ccc(Oc4ccccc4)cc3)n2)c1 [GW663929]	0	6	0	0	0	0	19	8	0	0	71	77	7	21	100	11	10	0	0	18
Cc1ccc(C(=O)NCC(N)=O)cc1-n1c(C)cc(OCc2ccc(F)cc2F)c(Br)c1=O	12	4	0	17	0	24	11	10	16	0	0	26	0	0	2	13	24	3	15	0
Cc1cccc(Cn2ccn3c(=O)cc(N4CCOCC4)nc23)c1 [GSK2297542]	0	4	0	14	0	7	11	0	10	0	0	0	0	23	14	5	8	24	23	7
Cc1cccc(-c2nc(Nc3ccc4ncsc4c3)c3ccccc3n2)n1 [GW867588]	9	3	4	0	0	6	0	0	9	21	2	3	3	0	12	0	5	0	0	0
